Shiga toxin inh: A qHTS for Small Molecule Inhibitors of Shiga Toxin. Vero cells, Shiga toxin protein synthesis inhibition reporter. inhibition, % at 38.7 µM. actives 9.2% (n = 290,000); in the data active means inhibition mostly above about 28%, no sharp cut-off; inactive means mostly below about 43%; further: 0% is about no effect
NS1 inh: qHTS Assay for Inhibitors of Influenza NS1 Protein Function. Potency, µM (series often up to 46.1 µM), for inactives: at the top dose activity, positive = more growth. actives 0.4% (n = 270,000); calls by dose curve; further: potency means the concentration at half of the fitted maximal effect; actives are rising curves; nearly all actives have a fitted effect of over 50% in size
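Growth recovery, yeast-based: influenza A NS1 expressed in S. cerevisiae causes slow growth, and suppressors are detected by OD600. The parent strain without NS1 is used as positive control.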
CHX counter: Cycloheximide Counterscreen for Small Molecule Inhibitors of Shiga Toxin. cell reporter, cycloheximide protein synthesis inhibition counterscreen. max response, %. actives 12% (n = 300,000). AID 2314, 2010; in the data active means max response mostly above about 13%, no sharp cut-off; inactive means mostly below about 14%; further: read at 38.3 µM for the half of the compounds with a filed dose; 0% is about no effect
FBPA Giardia inh: qHTS Assay for Inhibitors of Fructose-1,6-bisphosphate Aldolase from Giardia Lamblia. A8B2U2. purified Giardia FBPA. Potency, µM (doses to about 59.6 µM), without a hit: at the highest dose activity, negative = inhibition, usual class: inhibitors. actives 0.71% (n = 290,000); further: potency means the concentration at half of the fitted maximal effect; on the % scale 0 is the no-effect control and ±100 the full control effect; nearly all actives have a fitted effect of over 55% in size
Target sequence (A8B2U2 whole entry, looked up): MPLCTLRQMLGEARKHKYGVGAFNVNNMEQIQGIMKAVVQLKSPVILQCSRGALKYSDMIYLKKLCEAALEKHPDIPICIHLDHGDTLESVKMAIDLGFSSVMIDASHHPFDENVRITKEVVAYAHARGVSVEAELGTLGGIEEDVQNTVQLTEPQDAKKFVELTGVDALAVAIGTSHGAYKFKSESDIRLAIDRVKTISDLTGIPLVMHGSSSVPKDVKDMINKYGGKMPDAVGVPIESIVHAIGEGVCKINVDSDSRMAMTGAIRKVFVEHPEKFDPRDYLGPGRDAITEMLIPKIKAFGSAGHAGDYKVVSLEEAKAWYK
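40 nM FBPA preincubated 10 min at RT with compound (up to 57.5 uM final), then substrate plus GAPDH/TPI/NAD/arsenate coupling and diaphorase/resazurin added. Fluorescence read after 20 min at RT, 525/598 nm.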
LmPK inhibitor: qHTS Assay for Inhibitors of Leishmania Mexicana Pyruvate Kinase (LmPK) | purified LmPK, Kinase-Glo ATP luminescence, 1 h | AID 1721, 2009 | actives 0.37% (n = 290,000) | Potency, µM (doses to about 57.5 µM), for the others: top-dose activity change, negative = inhibition, actives largely listed as inhibitors | Q27686; further: potency means the concentration at half of the fitted maximal effect; on the % scale 0 is the no-effect control and ±100 the full control effect
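Purified LmPK (0.1 nM) converted ADP (0.1 mM) to ATP with PEP (0.5 mM) in imidazole buffer pH 7.2 with KCl and MgCl2, 1 h at room temperature. ATP was read by Kinase-Glo luminescence; data normalized to uninhibited and no-enzyme controls.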
Active calls of the source: *; ? = inconclusive; / = no result given; [ ] = dose if it differs, or a comment. Rows were chosen to be rich in hits. Some 14% of all compounds tested hit in one or more screens of this group. Unless noted, the call rests on the fitted dose curve; in most records, active means well fitted curve in the direction sought with a large enough effect; inconclusive means small, poorly fitted or top-dose-only effect, or another doubt; inactive means no such curve, though single readings can be large; an effect the other way counts as inactive or inconclusive.

SMILES | Shiga toxin inh | NS1 inh | CHX counter | FBPA Giardia inh | LmPK inhibitor
COc1ccc(Nc2nc(C(=O)NCc3ccco3)cs2)cc1 | 44 | -115% | 14* | -14% | 0%
CCn1c(SCc2nc3scc(-c4ccccc4)c3c(=O)[nH]2)nnc1-c1ccc(Cl)cc1 | -1 | -10% | 1 | 1% | 0%
COC(=O)c1ccc(C(NC(=O)OCc2ccccc2)/C(=C/[C@@H](C)C(=O)NCCF)c2cccnc2)cc1 (stereo not given in full) | / | / | / | 4% | /
CCC(=O)N1CCN(c2nc3ccc(Br)cc3s2)CC1 | 59* | -10% | 36* | 12% | -1%
COC(=O)Cc1ccc2oc(-c3cccnc3)nc2c1 | 88* | / | 49* | 1% | -17%
CC(C)C[C@H](NC(=O)[C@H](Cc1ccccc1)NC(=O)[C@@H]1CCCN1C(=O)[C@H](CC(=O)O)NC(=O)[C@@H]1CCC(=O)N1)C(=O)N[C@@H](CCCN=C(N)N)C(=O)N[C@@H](Cc1ccccc1)C(N)=O | -6 | / | 6 | 2% | /
O=C(Nc1nc(-c2ccc(Br)cc2)cs1)c1cccnc1 | -9 | 3% | -3 | 0% | -2%
Cc1c(C(=O)Oc2cccc3ccccc23)cnn1-c1ccccc1 | 151* | -111% | 45* | -10% | 2%
CC1CC1C(=O)OCC(=O)NC(=O)NC12CC3CC(CC(C3)C1)C2 (stereo not given) | 86* | / | 43* | 1% | 2%
CCCOc1cccc(C(=O)Nc2ccc3c(c2)OCCO3)c1 | 71* | -13% | 24* | -2% | -2%
NNC(=O)c1[nH]c(-c2ccccc2)cc1-c1ccccc1 | -11 | ? | -2 | 13% | 8%
N#Cc1ccc(CN2CC3(CCN(C(=O)c4cnccn4)CC3)C2)cc1 | / | / | / | 6% | /
COc1cccc2c1CCCC2CCCN1CCN(C2CCCCC2)CC1 (stereo not given) | -4 | / | 2 | -14% | /
Cc1ccccc1OCC1Cc2c(nc(N)c(C#N)c2N)O1 (stereo not given) | 58* | -16% | 29* | 0% | -10%
c1ccc(-c2nc(NCc3ccco3)c3ccccc3n2)nc1 | -1 | -85% | 9 | 3% | 1%
C=C1CCN(C(Cc2ccccc2)C(=O)N2CCOCC2)S(=O)(=O)c2ccccc21 (stereo not given) | -13 | / | -5 | 4% | /
Cc1ccc(/C=C/c2ccc3cccc(O)c3n2)s1 | 95* | -12% | 58* | -1% | -2%
COc1cccc(CNc2nc3nc(C)cc(C)n3n2)c1 | 66 | -2% | 11* | 1% | 2%
Nc1ncnc2n[nH]c(Nc3ccc(F)cc3)c12 | -12 | / | -6 | 2% | /
Nc1ccccc1SC1CC(=O)N(c2ccc3c(c2)OCCO3)C1=O (stereo not given) | 69* | 3% | 38* | 2% | 5%
COc1ccnc(CSC(N)=Nc2ccccc2OC)c1 | 91* | 4% | 75* | ? | 1%
COc1cc(C(=O)Nc2ccc(NC(=O)c3ccco3)nc2)cc(OC)c1OC | -12 | -5% | -3 | 0% | 6%
O=c1[nH]c(C2CCCN(S(=O)(=O)c3ccccc3)C2)nc2c1nnn2Cc1cccc(Cl)c1 (stereo not given) | -7 | ? | -6 | 2% | 2%
CO[C@@H]1/C=C\CC(=O)N[C@@H](C)C(=O)OC[C@H](NS(=O)(=O)c2ccc(C)cc2)[C@H](C)/C=C\CC(=O)OC[C@H]1C | / | / | / | -5%[12.9 µM] | /
CCOc1nc(NC(=O)NS(=O)(=O)Oc2cccc(Cl)c2)nc(-c2ccccc2)n1 | -17 | 3% | 17* | 9% | -4%
SMILES | Shiga toxin inh | NS1 inh | CHX counter | FBPA Giardia inh | LmPK inhibitor
O=C(O)[C@@H]1[C@@H](C(=O)Nc2ccccc2)[C@@H]2C=C[C@@H]1O2 | / | -1% | / | / | /
CN(Cc1cccnc1)C(=O)CNC(=O)COc1ccccc1 | -8 | 10% | -6 | 8% | 3%
Cc1[nH]c2ccc(C(=O)NCCCN(C)C3CCCCC3)cc2c1C | -17 | 17% | 2 | 7% | 2%
O=C(CN(C(=O)CCC(=O)Nc1ccccn1)C1CCCC1)NCc1ccccc1 | -7 | 7% | -3 | -10% | 5%
N#CCCn1c(=O)c(CCc2ccccc2)nc2cnc(Nc3ccccc3)nc21 | / | / | / | 10% | /
CCS(=O)(=O)c1ccc(O)c(NC(=O)/C=C/c2ccccc2)c1 | 73* | -3% | 28* | 6% | 2%
O=C(N/N=C/c1ccco1)Nc1ccccc1 | 102* | -1% | 29* | 3% | -11%
Cc1c(C)c2ccc(OCC(=O)Nc3cccnc3)c(C)c2oc1=O | 32 | 5% | 26* | 2% | 1%
Brc1cnc2nc(SC/C=C/c3ccccc3)[nH]c2c1 | 13 | -4% | 1 | 3% | 3%
Cc1csc(NC(=O)CCC(=O)c2cccs2)n1 | 141 | / | 19* | -10% | 0%
CCn1c(CC(=O)Nc2ccccc2)nnc1SCc1nc2ccccc2c(=O)[nH]1 | -7 | 2% | -4 | 3% | 3%
Cc1ccc(NC(=O)Nc2nnc(Cc3ccc([N+](=O)[O-])cc3)s2)cc1 | 77* | -1% | 50* | 4% | 1%
O=C(Cn1c(-c2ccccc2)c[n+]2ccsc12)c1ccc(Br)cc1 | 3 | / | 14 | 4% | 2%
O=C(COC(=O)c1ccccc1[N+](=O)[O-])c1ccc(C2CCCCC2)cc1 | 71* | ? | 60* | -4% | -19%
O=C(O)[C@@H](Cc1c[nH]c2ccccc12)C(=O)NO | / | 17% | / | / | /
N/C(=N\OC(=O)c1ccccc1[N+](=O)[O-])c1cccnc1 | 55* | 7% | 35* | 2% | -1%
CCc1ccc(C(=O)CN2CCSC2=N)cc1 | 71* | -19% | 83* | 5% | -9%
CC(C)N=c1scc(-c2ccco2)n1/N=C/c1ccc(O)c(O)c1 | 56 | -145% | 43* | -19% | 2%
C/C(=N\Nc1cccc(Cl)c1)c1ccncc1 | 31 | -30% | 24* | -21% | 4%
Nc1ccc2oc(=O)ccc2c1I | 8 | / | 5 | 0% | /
O=C(N/N=C/c1c(Cl)[nH]c2ccccc12)c1ccc2c(c1)OCCO2 | 60* | -8% | 55* | -9% | 1%
N/C(Cc1ccc(Cl)cc1)=N\OC(=O)C1CCCCC1 | 69* | -63% | 53* | 4% | 5%
COCc1cc(CN(C)C(=O)c2oc3c(F)cccc3c2C)[nH]n1 | 13 | -12% | 24* | -5% | 2%
CC(SCc1ccccc1)C(=O)Nc1ccccc1Br (stereo not given) | / | -18% | 42* | -6% | 2%
NS(=O)(=O)c1ccc(NC(=O)Nc2ccccc2)cc1 | 14 | 3% | 13 | 8% | -1%
Cc1cc2ccccc2n1CCNC(=O)c1ccccc1 | 24 | 16% | 15* | -22% | 9%
CN1CCN(c2ncc3nc(-c4cccc(C#N)c4)c(=O)n(C[C@H]4CCCO4)c3n2)CC1 | / | / | / | -3% | /
COCCN1C(=O)N[C@@H](CCc2ccccc2)C(C(=O)OC)=C1C | / | / | / | 3% | /
COc1ccc(CCn2nc(C)c([N+](=O)[O-])c2C)cc1 | 83* | 5% | 30* | -5% | -13%

Assay outcomes: PubChem, National Center for Advancing Translational Sciences (NCATS)
